# In the library only some 9.4% were active in any assay of this set; here they are far more common.
# IMPase Li cell: cell-permeable IMPase inhibitors with lithium potentiation. hit rate 0.35% among 210,000. Potency, µM (doses to about 59.4 µM), for the others: at the highest dose activity, negative = IMPase inhibition, usual class: inhibitors. CHO-M1 cells, IP1 TR-FRET (IP-One), carbachol + lithium;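 note: IP1 builds up when IMPase is blocked and the TR-FRET signal falls; potency is the fitted concentration of half-maximal effect; plate controls were basal vehicle for no effect and high inhibitor control for full effect; nearly all actives have a fitted effect of over 50% in size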
#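 CHO cells stably expressing M1 receptor (2000/well) were cultured 16–30 h, then exposed to compounds with a small lithium addition for 30 min at 37C. IP1 was measured by TR-FRET competition; AC50 from Hill fits.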
# HttQ103 aggreg: reduces HttQ103-GFP aggregates in PC12 cells; PC12 HttQ103-GFP aggregates, Acumen cytometry, 40 h; Potency, µM (top dose mostly 46.1 µM), inactives show at the highest dose activity change, negative = inhibition, actives largely listed as inhibitors; hit rate 1.1% among 220,000; note: potency is the fitted concentration of half-maximal effect; % is set by controls: 0 for no effect and ±100 for the full control effect; nearly all actives have a fitted effect of over 60% in size
#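 Ecdysone-promoter PC12 model expressing HTT exon 1 Q103 fused to GFP, induced by tebufenozide at 100 nM final. Compounds titrated; aggregates sized 1–25 µm scored on a 488 nm laser cytometer.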
# ALDH1A1 inh: blocks purified human ALDH1A1 activity. AID 1030. Potency, µM (highest dose often 75.3 µM), for inactives: top-dose activity, negative = inhibition, hits mostly inhibitors. Purified ALDH1A1, NADH fluorescence, propionaldehyde substrate. hit rate 7.3% among 220,000. P00352; active = well fitted inhibition curve with a large enough effect, not every such curve was filed as active; inconclusive = small, poorly fitted or top-dose-only effect, or another doubt; inactive = no such curve, though single readings can be large or run the other way;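 note: potency is the fitted concentration of half-maximal effect; plate controls were no enzyme wells and a reference inhibitor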
# HTT ATP protect: Huntington cell model cytoprotection by ATP luminescence; hit rate 0.14% among 230,000; PC12 HTT-Q103 induced, cytoprotection, ATP luminescence, 40 h; Potency, µM (doses to about 56.4 µM), for the others: cytoprotection (ATP increase), actives largely listed as activators; AID 1471; note: potency is the fitted concentration of half-maximal effect; % of control where 0% means no effect; nearly all actives have a fitted effect of over 45% in size
#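 Huntington model: PC12 line, ecdysone-inducible HTTQ103 exon1–GFP, tebufenozide 100 nM. Test articles in a dose series. Endpoint luminescence from cellular ATP.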
# HPGD block: HPGD (human) dehydrogenase inhibition. AID 894. Potency, µM, for inactives: at the top dose activity change, negative = inhibition, usual class: inhibitors. hit rate 4.3% among 150,000. P15428. purified HPGD, NADH fluorescence kinetic, PGE2 substrate; active = well fitted inhibition curve with a large enough effect, not every such curve was filed as active; inconclusive = small, poorly fitted or top-dose-only effect, or another doubt; inactive = no such curve, though single readings can be large or run the other way; note: potency is the fitted concentration of half-maximal effect; % is set by controls: 0 for no effect and ±100 for the full control effect
# Target sequence (P15428 whole entry, looked up): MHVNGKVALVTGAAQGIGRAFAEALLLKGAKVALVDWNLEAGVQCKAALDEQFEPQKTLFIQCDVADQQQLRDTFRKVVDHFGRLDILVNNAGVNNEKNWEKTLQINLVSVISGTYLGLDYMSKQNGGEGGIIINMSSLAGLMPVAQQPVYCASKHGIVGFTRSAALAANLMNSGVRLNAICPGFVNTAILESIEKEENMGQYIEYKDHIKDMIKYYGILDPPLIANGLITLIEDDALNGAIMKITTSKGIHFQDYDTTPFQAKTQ
#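 NADH formation kinetics: reaction with 30 uM PGE2 and 1 mM NAD+ (final), 20 nM enzyme, Tris-HCl pH 8 with Tween 20, after 15 min compound preincubation at room temperature. Fluorescence change, last versus first of five reads.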
# IMPase inh: IMPase inhibition in cells. P97697. inhibition (IP1 accumulation), % at 46.1 µM. CHO-M1 cells, IP1 accumulation, HTRF TR-FRET ratio. 120,000 tested, under 10 active; active = well fitted curve in the direction sought with a large enough effect in the signal ratio, not every such curve was filed as active; inconclusive = small, poorly fitted or top-dose-only effect, or a change in a side signal; inactive = no such curve, though single readings can be large or run the other way; the % refers to the signal ratio;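 note: cells stimulated with carbachol in lithium chloride buffer; plate controls were DMSO basal wells for no effect and reference inhibitor wells for full effect; higher means more IMPase inhibition seen as more IP1 and lower FRET ratio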
# Target sequence (P97697 whole entry, looked up): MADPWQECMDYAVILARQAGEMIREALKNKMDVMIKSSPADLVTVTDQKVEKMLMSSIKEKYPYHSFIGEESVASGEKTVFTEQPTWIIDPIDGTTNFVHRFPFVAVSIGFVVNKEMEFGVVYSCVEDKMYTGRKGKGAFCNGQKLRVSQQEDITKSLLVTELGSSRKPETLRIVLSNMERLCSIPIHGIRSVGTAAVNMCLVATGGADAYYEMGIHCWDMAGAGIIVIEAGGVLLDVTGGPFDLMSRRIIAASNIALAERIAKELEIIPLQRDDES
#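 In this qHTS, compounds (final up to 46 uM) act on CHO-M1 cells that are then activated through the M1 receptor with carbachol, in pH 7.4 buffer containing 50 mM LiCl, for 30 min. IP1 accumulation is quantified by the IP-One immunoassay.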
# * = called active by the depositor; ? = inconclusive; . = no result shown; [ ] = dose if it differs, or a comment. Unless noted, calls come from the whole dose curve; as a rule, active = well fitted curve in the direction sought with a large enough effect; inconclusive = small, poorly fitted or top-dose-only effect, or another doubt; inactive = no such curve, though single readings can be large; an effect the other way counts as inactive or inconclusive.
SMILES,IMPase Li cell,HttQ103 aggreg,ALDH1A1 inh,HTT ATP protect,HPGD block,IMPase inh
CCCCC(C=O)CC (stereo not drawn),7%,.,-8%,1%,-9%,.
S=C(NCc1ccco1)Nc1ccc(Cl)cc1Cl,1%,-4%,-1%,10%[10 µM],28µM*,.
COC(=O)N1C2CC3(C)CC(=O)CC1(C)C3c1ccccc12 (stereo not drawn),-8%,.,10%[13.5 µM],-15%[10 µM],-4%,.
O=C(CSc1nnc(-c2cnccn2)n1Cc1ccco1)c1ccccc1,-5%[38.3 µM],4%,-2%,-4%,16µM*,-2
Cc1cc(C)c2nc(C(F)(F)F)c(C#N)c(N)c2c1,10%[38.3 µM],5.6µM*,10%,37%[10 µM],-11%,-10
O=C(CSc1nc2ccccc2c(=O)n1Cc1ccco1)NCc1ccco1,8%,12%,25µM*,-11%[10 µM],-21%,-11
CC1(C)CC(=O)C/C(=N/NC(=O)COc2ccc(Cl)cc2Cl)C1,.,17%[9.22 µM],.,4%[10 µM],.,.
COCCn1c(=O)[nH]c(=O)c2c1nc(-c1ccc(-c3ccc(Cl)cc3[N+](=O)[O-])o1)n2Cc1ccccc1,11%,?,?,?,?,.
NNC(=O)c1csc(-c2cccc(C(F)(F)F)c2)n1,-10%,9%,4.5µM*,-35%,.,.
Cn1cccc1C(=O)N1CCC2(CC1)CN(Cc1ccc(C#N)cc1)C2,23%,.,-9%,-3%,-4%,.
CCN(CC)C(=O)CSc1nc2ccccc2c(=O)n1CC1CCCCC1,.,?,11µM*,-47%,.,24
COc1ccc(NC(=O)c2cccc(OS(=O)(=O)N(C)C)c2)cc1,15%,-6%,4µM*,-17%,.,.
CC(=O)CCOC1CCCCO1 (stereo not drawn),45%,.,9%,-23%,-8%,.
CC(C)(C)c1cc(CN(CCO)CCO)cc(C(C)(C)C)c1O,15%[38.3 µM],?,2.5µM*,-17%[0.074 µM],25µM*,7
COc1ccc(C(=O)c2cc([N+](=O)[O-])ccc2N2CCN(C)CC2)cc1,2%,4%,5µM*,-126%,.,.
CC1CC2(CC(C)(C(=O)CSc3n[nH]c(-c4ccccc4Cl)n3)OC2=O)C(=O)O1 (stereo not drawn),19%[38.3 µM],16%,18µM*,-7%,?,10
O=c1c(-c2ccc(Cl)cc2)nc2cnc(N3CCOCC3)nc2n1C[C@H]1CCCO1,7%,.,?,-4%,.,.
N#C/C(=C/c1ccc([N+](=O)[O-])cc1)C(N)=O,-1%,19%,?,-7%,.,.
O=C(Nc1ccccc1C(=O)O)c1cccc(S(=O)(=O)N2CCCC2)c1,.,.,.,.,.,-7
Cc1ccc(S(=O)(=O)Nc2cccc3ncccc23)cc1,.,-2%[9.22 µM],.,4%[10 µM],.,.
CN(C)C(=O)N1CCC(C(=O)NCc2ccccc2Cl)CC1,-7%,-4%,4%,-6%[0.074 µM],-5%,0
Cc1ccc(C)c(SCC(=O)OCC(=O)c2ccco2)c1,-10%[38.3 µM],0%,?,-6%[10 µM],18µM*,-2
COc1ccc(NC(=O)N2CCc3nc(-c4ccc(OC)cc4C)c4c(c3C2)CO[C@@H](c2ccccc2)C4)cc1,-1%,.,4µM*,-9%[10 µM],-6%,.
Cc1cc(C)n(-c2nc3ccccc3nc2N2CCN(c3cccc(C)c3C)CC2)n1,.,.,.,.,.,-4
Nc1nc(N)c(N=Nc2ccc(C(=O)O)c(O)c2)c(N)n1,2%,.,-7%[13.5 µM],-33%[10 µM],?,.
CC(NC(=O)CNC(=S)N(Cc1cccs1)C1CCCC1)c1ccccc1 (stereo not drawn),15%,-9%,16µM*,-26%,.,.

# Screening results from PubChem.
